Consider 40 molecules from PubChem BioAssay (Tox21).

Molecules are shown by their SMILES. Calls of active or inactive are those of the source. Entries that show only a call come without a potency. The call rests on the fitted dose curve.

The nature of this assay: G protein-coupled receptor (GPCR) small molecule agonists, calcium flux assay: HEK293 wild type cell line counter screen (AID 1920065). Conditions: HEK293 WT calcium flux, fluorescence, agonist mode; series mostly up to 57.6 µM. The text has this:
U.S. Tox21 Program National Center for Advancing Translational Sciences [NCATS] Division of Preclinical Innovation [DPI] U.S. Environmental Protection Agency [EPA] National Institutes of Environmental Health Sciences [NIEHS] National Toxicology Program [NTP] U.S. Food and Drug Administration [FDA] Assay overview: The increased intracellular calcium release that occurred upon G protein-coupled receptor (GPCR) activation led to the frequent use of calcium flux assays to detect GPCR activation. For the purpose of studying and screening compounds that may activate GPCR, receptor-overexpressing models were typically generated using Hek293 wild-type (WT) cells. In order to eliminate the compounds that may have induced calcium release for non-specific activation, a counter-assay utilizing calcium flux on Hek293 WT cells was performed. The data were formulated in order to serve as a control for any calcium flux detection utilizing Hek293 cells with either GPCR overexpression or gene modification. The procurement of Hek293 WT cells from ATCC. Fluorescence intensity can be utilized to determine the activation of the compound in a calcium flux assay. As a counter control, this cell line was utilized to screen the Tox21 10K compound library.
Assay Protocol Summary: Hek293 cells were dispensed at 1500cells/4uL/well in 1536-well black wall/clear bottom plates using a multidrop dispenser. After the assay plates were incubated at a 37 C/5% CO2 incubator for 18 hours, 4 uL of Calcium Dye Solution was added to each well. The plates were incubated at 37 C for 1 hour. For agonist mode, 23 nL of compounds dissolved in DMSO, positive control (ATP) or DMSO only was transferred to the assay plate by a pin tool station. The fluorescence intensity in the plates was measured using FDSS 7000EX kinetic plate reader with a filter set of Ex/Em=480/540 for 3 min at 1 sec intervals. Each test compound was measured at 15 concentrations and in triplicates.
(In general: A change in cytosolic calcium serves as a functional read-out for many receptors and channels.)
As to `Cc1cc(C2(c3cc(C)c(O)cc3C)OS(=O)(=O)c3ccccc32)c(C)cc1O`, the Potency result was “inactive”. To `O=S(=O)(O)c1ccc2nc(-c3ccccc3)[nH]c2c1` belongs “inactive”; to `C#C[C@]1(O)CC[C@H]2[C@@H]3CCc4cc(OC)ccc4[C@H]3CC[C@@]21C`, “inactive”; to `CCCCCCCCCC`, “inactive”.

In the case of `c1ccc2[nH]c(-c3cscn3)nc2c1`, the Potency result was “inactive”. For the molecule `c1ccc(Oc2ccccc2)cc1`, the Potency result was “inactive”. Turning to `O=[N+]([O-])C(CO)(CO)CO`, the Potency result is “inactive”. To `CCCCCCCCCCCCOC(=O)c1cc(O)c(O)c(O)c1` belongs “inactive”; to `Nc1cccc(C(F)(F)F)c1`, “inactive”; to `CCCCNC(N)=O`, “inactive”. For the molecule `O=c1[nH]c(=O)n([C@H]2C[C@H](O)[C@@H](CO)O2)cc1Br`, the Potency entry is “inactive”.

Take `COc1cc(C=O)ccc1O`: the Potency entry was “inactive”. In the case of `CCCCNC(=O)NS(=O)(=O)c1ccc(N)cc1`, the Potency result is “inactive”. Then `O=C(O)c1ccccc1`, with “inactive”; and `CC1=C(/C=C/C(C)=C/C=C/C(C)=C/C(=O)Nc2ccc(O)cc2)C(C)(C)CCC1`, with “inactive”; and `COCc1c(C(C)C)nc(C(C)C)c(/C=C/[C@@H](O)C[C@@H](O)CC(=O)O)c1-c1ccc(F)cc1`, with “inactive”. As for `CCCCOC(=O)COc1ccc(Cl)cc1Cl`, the Potency result is “inactive”. To `CN(C)CCOCCN(C)C` belongs “inactive”. Then `CC1(C)NC(=O)N(c2ccc([N+](=O)[O-])c(C(F)(F)F)c2)C1=O`, with “inactive”; and `Cc1cc(C)nc(NS(=O)(=O)c2ccc(N)cc2)n1`, with “inactive”; and `CCCc1c(OCCCCc2nn[nH]n2)ccc(C(C)=O)c1O`, with “inactive”. Take `O=C(O)C1=NN(c2ccc(S(=O)(=O)O)cc2)C(=O)C1`: the Potency entry was “inactive”. With `C=CC(C)(CCC=C(C)C)OC(C)=O` (stereo not given), the Potency result was “inactive”. For the molecule `CNNCc1ccc(C(=O)NC(C)C)cc1`, the Potency result is “inactive”. Consider `Nc1nc(=S)c2[nH]cnc2[nH]1`, for which the Potency result was “inactive”. Turning to `CCc1cccc(O)c1`, the Potency result is “inactive”. For the molecule `C=C(C#N)C(=O)OCC`, the Potency result is “inactive”.

In the case of `C=Cc1cccc(C)c1`, the Potency entry is “inactive”. To `CCOc1ccc(NC(=O)CC(C)O)cc1` (stereo not given) belongs “inactive”; to `O=C1OC(c2ccc(O)cc2)(c2ccc(O)cc2)c2ccccc21`, “inactive”; to `OC[C@@H](O)[C@H](O)[C@H](O)[C@@H](O)CO`, “inactive”. Regarding `CC(=O)OC(C)(C)C1CC=C(C)CC1` (stereo not given), the Potency result is “inactive”. To `Cc1ccc(C)c(S(=O)(=O)O)c1` belongs “inactive”; to `Cc1ncc(CO)c(CO)c1O`, “inactive”. To `CCCCOCCOCCSC#N` belongs “inactive”; to `C/C=C/c1ccc(OC)cc1`, “inactive”. Then `CC(C)=CCC/C(C)=C/C=O`, with “inactive”; and `CCCCOC(=O)c1ccc(O)cc1`, with “inactive”. With `C[C@H]1C[C@H]2[C@@H]3CCC4=CC(=O)C=C[C@]4(C)[C@@]3(F)[C@@H](O)C[C@]2(C)[C@@]1(O)C(=O)CO`, the Potency result is “inactive”.

Consider `C1CCCNCC1`, for which the Potency entry is “inactive”.
